About 1,700 (0.52%) of roughly 330,000 compounds were called active. The sample holds actives, similar compounds and a random draw of the others, so the mix is not that of the screen. Values without a mark were called inactive. Rule as the data show it: active = inhibition above about 50%; inactive = the rest.
experiment: lowers stimulated NF-kB reporter luminescence – cell-based, uHTS, TCR NF-kB activation inhibitor project, primary screen (AID 435003); details: Jurkat, PMA/ionomycin-induced NF-kB luciferase reporter, at 4 µM, active compounds read high

SMILES | inhibition
CC(C)(C)Nc1c(-c2cccs2)nc2ccccn12 | -10.6%
Cc1ccc(-n2ncc3c2CCCC3NC(=O)c2cnccn2)cc1C (centres undefined) | -3.8%
O=C(Nc1ccc(Br)cc1)c1cccc(NC(=O)C2C3CC4OC(=O)C2C4C3)c1 (centres undefined) | -6.94%
COc1cc(NS(=O)(=O)c2ccc3ccccc3c2)c2ncccc2c1 | 66% (active)
O=c1oc2ccccc2cc1-c1cn(-c2ccccc2)c(=S)[nH]1 | 85.2% (active)
N=c1c2c(-c3ccccc3)c(-c3ccccc3)n(Cc3ccccc3)c2ncn1CCCO | 58.6% (active)
COc1ccccc1NS(=O)(=O)c1ccc(C(=O)N2CCN(c3ccccc3O)CC2)cc1 | -3.42%
CCCCCCCCn1c2c(c(=N)c3c1CCC3)CCCC2 | 89.5% (active)
OCCCNc1nccc(-c2cc(Nc3cccc(Cl)c3)ncn2)n1 | 98.5% (active)
CCOC(=O)[C@H]1[C@H]2COc3ccc(OC)cc3[C@@H]2N2C(=O)c3ccc(F)cc3NC(=O)[C@@]12C | -10.9%
Cc1nnc(N/N=C/c2ccccn2)[nH]c1=O | 58.1% (active)
Cc1onc(-c2ccc(Cl)cc2)c1-c1ccnn1S(=O)(=O)c1ccc(Cl)cc1 | 9.53%
O=C(Nc1ccccc1C(F)(F)F)c1cc(-c2ccc(O)cc2)on1 | -35.1%
O=C(NCC#CCSc1nnc(-c2cccc3ccccc23)o1)c1cccs1 | 51.4% (active)
C/C(=N\NC(=O)c1ccoc1C)c1ccccc1O | -29.9%
Cc1ccc(S(=O)(=O)N/N=C(\c2ccccc2)C2CC2)cc1 | -1.73%
Cc1ccc(C)c(OCC(=O)NNC(=O)C2CCC2)c1 | 0.404%
Cc1ccc(O)c(NC(=O)COc2cc(C)ccc2C)c1 | 61.3% (active)
O=C(CCNC(=O)c1ccc(Br)cc1)Nc1cccc(S(=O)(=O)N2CCCCC2)c1 | 51.4% (active)
CCOC(=O)c1cc(-c2ccc(F)cc2)n(CC(=O)NCc2ccccn2)c1C | -17.7%
COc1ccc(NC(=O)C(C)N2c3cccc4cccc(c34)S2(=O)=O)c(OC)c1 (centres undefined) | 21.7%
CCn1c(SCc2ccccc2)nc2cc(OC)c(OC)cc2c1=O | -6.84%
Cc1ccc2nc(-c3ccccn3)cc(C(=O)Nc3ccc4c(c3)OCO4)c2c1 | 11.1%
O=c1cc(-c2ccccc2)[nH]c2cc(F)ccc12 | 61.5% (active)

SMILES | inhibition
O=C(O)c1cc([N+](=O)[O-])c(Nc2cccc3ccccc23)c([N+](=O)[O-])c1 | -10.8%
COc1ccc(/C=N/NC(=O)c2ccncc2)cc1CN1CCCc2ccccc21 | 16.1%
O=C(CCC1CCN(C(=O)c2cccc(Cl)c2F)CC1)Nc1ccccc1 | 2.28%
CC(=O)NC(=S)Nc1ccc(NC(=S)NC(=O)c2ccc([N+](=O)[O-])cc2)cc1 | 14.2%
Cc1ccc2[nH]c(=O)c(CC(=O)O)c(-c3ccccc3)c2c1 | -0.374%
CCc1nc(Nc2ccc(NC(C)=O)cc2)c2oc3ccccc3c2n1 | -24.7%
O=C(NC(C(=O)NCCN1CCOCC1)C12CC3CC(CC(C3)C1)C2)C1CCCCC1 (centres undefined) | -4.81%
CCOc1ccc(N=C2NC(=O)S/C2=C\c2ccc(O)cc2)cc1 | 11.9%
COc1cccc(CN2CCNC(=O)C2CC(=O)N(C)CCc2ccccn2)c1 (centres undefined) | -0.459%
COc1ccc(NCc2nnc(SCc3ccccc3)n2-c2ccc(OC)cc2)cc1 | -6.88%
COc1ccc(NC(=O)/C(Cl)=C(/Cl)S(=O)Cc2ccc(C)cc2)cn1 (centres undefined) | 91.6% (active)
C/C=C(\C)C(=O)N1CC2(CC(c3cccc(NC(=O)CCCCC)c3)=NO2)C[C@@H]1C(N)=O (some centres undefined) | 2.26%
Cc1ccc(F)cc1S(=O)(=O)Nc1cccc(C(=O)N2CCCC(C(N)=O)C2)c1 (centres undefined) | 12.4%
O=C(c1c(F)cccc1Cl)N1CCN(S(=O)(=O)c2ccc3c(c2)OCCCO3)CC1 | -0.00048%
Cc1ccc(S(=O)(=O)NC2CCCCCC2)cc1 | -18.9%
CC(=O)N1CSCC1C(=O)O (centres undefined) | -5.84%
COc1ccc(C(=O)CCC(=O)Nc2ccc(Cl)cc2)cc1 | 10.1%
COc1ccc(-c2c(NC(=O)c3ccco3)oc3ccc(Cl)cc3c2=O)cc1 | -5.27%
C=CCn1c(SCc2c(C)noc2C)nc2sc3c(c2c1=O)CCC(C)C3 (centres undefined) | 69.9% (active)
CCC(C)n1[nH]c(=O)cc1N (centres undefined) | 6.5%
COC(=O)Cc1[nH]n(-c2nc3ccccc3s2)c(=O)c1C(C)=Nc1ccc(OC)cc1 | 60.8% (active)
CCOc1ccc(NC(=O)CCS(=O)(=O)c2ccc3c(c2)CCCN3C(=O)CC)cc1 | -12%
COc1ccc(CNC(=O)C2CCN(S(C)(=O)=O)CC2)cc1 | 11.1%
Cc1cc(C(=O)OCC(=O)NCc2ccco2)c(C)n1-c1ccccc1 | 54.7% (active)

SMILES | inhibition
COc1ccccc1N1CCN(S(=O)(=O)c2ccc(Cl)cc2)CC1 | -16.1%
Cc1ccc(S(=O)(=O)N2CCCCC2)cc1C(=O)N(C)CC(=O)Nc1cccc(F)c1 | 0.943%
C#CCSc1nnc(-c2sc3ccccc3c2Cl)o1 | -65.2%
Cc1ccccc1N1CCN(Cc2nc(Cc3ccccc3F)no2)CC1 | 5.46%
CCOc1ccc(N/C=C/C(=O)c2ccccc2)cc1 | -132%
CC(C)Oc1ccc(C(=O)NC(C)(C)CO)cc1 | -5.78%
Cc1cc(Cl)ccc1NC(=S)N1CCC(C(N)=O)(N2CCCCC2)CC1 | 5.02%
CC(=O)Nc1ccc(NC(=O)C2CCCN(S(=O)(=O)c3ccc(Cl)cc3)C2)cc1 (centres undefined) | -4.31%
C/C(=C(\C#N)C(=O)NCCCN1CCOCC1)N(C)C | -10.8%
COc1ccc(-c2cc(C(F)(F)F)n3nc(C(=O)N4CCOCC4)c(Cl)c3n2)cc1 | -15.4%
CC1CCN(c2ccc(C(=O)NCc3ccc4c(c3)OCO4)cc2[N+](=O)[O-])CC1 | -1.58%
COc1cccc(-n2c(=S)[nH]c3c(oc4ccccc43)c2=O)c1 | -22.5%
Cc1cccc(C)c1NC(=O)CNC(=O)C1CCCC1 | -3.97%
Cc1c(/C=N/N2C(=O)C3C4C=CC(C4)C3C2=O)c2ccccc2n1C (centres undefined) | -10.4%
O=C(COC(=O)c1ccc(F)c(S(=O)(=O)N2CCOCC2)c1)NCc1ccc2c(c1)OCO2 | -6.67%
O=C(N/N=C/c1ccc(O)c(O)c1)C1c2ccccc2Oc2ccccc21 | 2.58%
O=C(Nc1ccc(CSc2ccccc2)cc1)c1ccc(CN2CCOCC2)cc1 | 69% (active)
Cc1ccc(S(=O)(=O)Nc2ccc3ncccc3c2)cc1 | 16.8%
COCCNC(=O)c1ccc(Cn2c(SCC(=O)NCC3CCCO3)nc3ccc(Br)cc3c2=O)cc1 (centres undefined) | 23.7%
CCOc1ccccc1NC(=O)Cn1nnc(C(=O)NCc2cccs2)c1N | 65.8% (active)
O=C(COC(=O)c1ccccc1O)NCc1ccco1 | -0.428%
COc1cc(CC(=O)Nc2nc(-c3ccc(F)c(F)c3)cs2)cc(OC)c1OC | 49.7%
Cn1c2c(c(=O)n(C)c1=O)C(c1ccc(O)cc1)Nc1ccccc1O2 (centres undefined) | 3.73%
O=C1CC[C@H](O)CCN1[C@H](CSc1ccc(Br)cc1)Cc1ccccc1 | -3.24%

SMILES | inhibition
Oc1cccc(/C=N/Nc2ccc(Cl)nn2)c1O | 54.9% (active)
COc1ccc(S(=O)(=O)N(C)C[C@H]2Oc3ccc(NS(=O)(=O)c4cccs4)cc3CC(=O)N([C@H](C)CO)C[C@H]2C)cc1 | 16%
O=C(NCCOc1ccccc1Cl)C(=O)Nc1ccccc1 | -8.66%
COc1ccc(NC(=O)C/C(C)=N/NC(=O)c2cnccn2)cc1Cl | -12.8%
CCNC(=S)N(CCc1c(C)[nH]c2ccc(C)cc12)Cc1ccco1 | -0.351%
Cc1cc(C(=O)NC2CCCc3c2cnn3-c2cccc(C)c2C)c(C)o1 (centres undefined) | 29.7%
COc1ccc(/C(C)=N\NC(=O)c2ccc(-c3ccccc3)cc2)c(F)c1 | -14.4%
Cc1c(C=O)c2ccccc2n1CCOc1ccccc1 | -14.6%
Cc1c(Br)c([N+](=O)[O-])nn1C(C)C(=O)Nc1nccs1 (centres undefined) | 22.7%
COCCCNC(=O)CCc1nc2cccnc2n1Cc1ccc(OC)cc1 | 1.81%
Cc1ccc(C(=O)OCC(=O)Nc2ccc(Cl)cn2)cc1S(=O)(=O)N1CCOCC1 | 3.39%
CC(C)CC[n+]1ccn(C2=C([O-])c3ccccc3C(=O)/C2=N\S(=O)(=O)c2ccccc2)c1 | 6.27%
CCn1c(/C=C/c2ccc([N+](=O)[O-])o2)nc2ccccc2c1=O | 54.7% (active)
CC1CCCN(C(=O)CN2C(=O)c3ccccc3S2(=O)=O)C1 (centres undefined) | -25%
O=C1CC(N2CCN(C(c3ccccc3)c3ccccc3)CC2)C(=O)N1 (centres undefined) | 4.97%
Cc1ccc(-n2c(SCC(=O)NCc3ccc4c(c3)OCO4)nnc2-c2cccnc2)c(C)c1 | -1.23%
O=C(COC(=O)c1ccc([N+](=O)[O-])cc1Cl)NC(=O)c1ccccc1 | 3.88%
N#Cc1c(NC(=O)c2ccc(N3CCOCC3)c([N+](=O)[O-])c2)sc2c1CCCC2 | -30%
C/C(=N\NC(=O)c1ccccc1F)c1ccccn1 | 90.2% (active)
CN(Cc1ccccc1)C(=O)CCNC(=O)Cn1cnc2ccccc2c1=O | -2.32%
Cc1ccc(C(=O)N2CCN(C3CCCCC3)CC2)s1 | -4.14%
CC(=O)c1cc(-c2ccccc2)[nH]c1N1CCCC1 | 8.23%

— PubChem BioAssay AID435003 (Sanford-Burnham Center for Chemical Genomics, 2010)
